# The entries come from a sample that favours hits as a whole.
# Cycloheximide cs: Cycloheximide Counterscreen for Small Molecule Inhibitors of Shiga Toxin; cell reporter, cycloheximide protein synthesis inhibition counterscreen; max response, %; 300,000 compounds, 12% hits; in the data active = max response mostly above about 13%, no sharp cut-off; inactive = mostly below about 14%; note: read at 38.3 µM for the half of the compounds with a filed dose; 0% is about no effect
# AMA1 RON2 block: qHTS for Inhibitors of AMA1-RON; Towards Development of Antimalarial Drug Lead: Primary Screen. AlphaScreen AMA1-biotinylated RON2 peptide binding. AID 720542, 2013. 360,000 compounds, 0.2% hits. Plasmodium falciparum AMA1 (3D7) - RON2 peptide interaction. Potency, µM (series often up to 58.2 µM), for inactives: top-dose activity change, negative = inhibition, hits mostly inhibitors; active = well fitted inhibition curve with a large enough effect; inconclusive = small, poorly fitted or top-dose-only effect; inactive = no such curve, though single readings can be large or run the other way;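 note: potency is the fitted concentration of half-maximal effect; 0% = vehicle wells and -100% = peptide control; nearly all actives have a fitted effect of over 45% in size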
#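 AMA1 (3D7) with his tag at 25 nM final met compounds first, then biotinylated RON2 peptide at 25 nM; detection used donor plus acceptor beads, 10 µg/mL apiece, read by AlphaScreen after 30 min at room temperature.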
# MARV entry inh: qHTS for inhibitors of binding or entry into cells for Marburg Virus | Marburg virus pseudotyped entry inhibition, cell reporter | Potency, µM (series often up to 37.8 µM), for the others: top-dose activity change, negative = inhibition, most hits filed as inhibitors | 300,000 compounds, 1.8% hits | AID 540276, 2011; calls by dose curve; tested in HEK293 cells; note: potency is the fitted concentration of half-maximal effect; % is set by controls: 0 for no effect and ±100 for the full control effect
# Shiga inhibitor: A qHTS for Small Molecule Inhibitors of Shiga Toxin; Vero cells, Shiga toxin protein synthesis inhibition reporter; inhibition, % at 38.7 µM; 290,000 compounds, 9.2% hits; AID 2315, 2010; in the data active = inhibition mostly above about 28%, no sharp cut-off; inactive = mostly below about 43%; note: 0% is about no effect
# LASV entry inh: qHTS for Inhibitors of binding or entry into cells for Lassa Virus. Lassa virus pseudotype entry inhibition, cell reporter. Potency, µM (top dose mostly 37.9 µM), for inactives: top-dose activity change, negative = inhibition, most hits filed as inhibitors. 300,000 compounds, 1.2% hits. AID 540256, 2011; calls by dose curve; tested in HEK293 cells; note: potency is the fitted concentration of half-maximal effect; % is set by controls: 0 for no effect and ±100 for the full control effect; nearly all actives have a fitted effect of over 50% in size
# * = called active by the depositor; ? = inconclusive; nt = not tested or not shown; + = active, no number; [ ] = remark or other dose.
SMILES,Cycloheximide cs,AMA1 RON2 block,MARV entry inh,Shiga inhibitor,LASV entry inh
O=C(N/N=C/c1cc(Br)ccc1O)Nc1ccccc1,-2.2,44.1%,?,76.3*,-23.0%
Cc1nn(C)c(C)c1C1Nc2ccccc2C(=O)N1O (stereo not given),16.1*,12.1%,0.0%,42.2,-1.3%
O=C(O)c1ccc(N/N=C2/CCSc3ccc(F)cc32)cc1,37.8*,-14.8%,17.7%[46.1 µM],34.2,-10.6%[46.1 µM]
O=c1c2sccc2n(Cc2cc(=O)n3cc(Cl)ccc3n2)c(=O)n1-c1ccccc1,nt,nt,6.8%[46.1 µM],nt,-20.9%[46.1 µM]
CCC(C)c1ccc(NC(=O)COC(=O)CCNC(=O)c2ccco2)cc1 (stereo not given),nt,-5.5%,nt,nt,nt
CCCCCCCCCCN1CCOCCOCCN(CCCCCCCCCC)CCOCCOCC1,-2.4,nt,nt,-1.6,nt
Cc1ccc(Cn2c(C)c(CNCCCc3ccccc3)c(C(=O)O)c2C)cc1,nt,nt,-25.5%[46.1 µM],nt,20.1%[46.1 µM]
Cc1noc(NS(=O)(=O)c2ccc(NC(=O)/C=C/c3ccccc3)cc2)c1C,nt,-17.0%,2.1%,nt,31.9%
c1ccc2nc(-c3nc4ccccc4[nH]3)ccc2c1,14.3*,21.2%,?,22.2,?
COC(=O)c1ccc(COc2cc(C)ccc2C)o1,45.9*,25.1%,nt,91.2*,nt
C(=N\N(Cc1ccccc1)c1ccccc1)/c1ccco1,3.1,?,19.5%[46.1 µM],22.6,-18.3%[46.1 µM]
COc1ccccc1NC(=O)c1cc2cc3ccc(OC)c(Cl)c3nc2s1,nt,nt,nt,nt,-2.5%[46.1 µM]
Cc1ccsc1/C=N/NC(=O)C1C(=O)NCC1c1ccccc1 (stereo not given),-2.1,-5.2%,7.8%[46.1 µM],-4.4,-27.5%[46.1 µM]
Cn1ccnc1SCC(=O)Nc1cccc2ccccc12,38.9*,-4.7%,?,25.0,17.9%
COc1ccc(CNC(=O)Cn2cccc2C(=O)c2ccccc2C)cc1,71.3*,2.1%,?,59.6*,-14.6%[46.1 µM]
COc1ccc(/C=C/c2nnc(NC(=O)c3ccco3)s2)cc1,8.9,22.4%,nt,40.7,nt
COc1cccc(C(=O)/C=C/Nc2ccc(S(=O)(=O)Nc3ccc(C(C)=O)cc3)cc2)c1,50.9*,-4.4%[2.32 µM],?,91.1*,?
Cc1cc(COc2ccccc2)oc1C(=O)O,7.2,-3.6%,nt,nt,nt
O=C(NCC1CCCO1)C(c1ccc(F)cc1)N(Cc1ccc2c(c1)OCO2)C(=O)c1ccc(CN2CCOCC2)o1 (stereo not given),-5.3,7.1%,2.0%,-4.7,-11.7%[46.1 µM]
Cc1cccc(NC(=O)CSc2ccc(-c3cccs3)nn2)c1C,13.3*,-26.9%,?,10.8,6.9%
O=C(O)c1cc(NC(=O)c2ccccc2F)cc(NC(=O)c2ccccc2F)c1,-2.1,6.3%,-8.6%[46.1 µM],-11.9,5.1%[46.1 µM]
COC(=O)c1sc2ncccc2c1OCc1ccc(Cl)cc1,-2.2,47.6%,8.2µM*,-4.3,-8.7%
COc1ccccc1C1N=C(c2ccccc2C)NO1 (stereo not given),44.3*,-0.5%,?,122.5*,10.2%[46.1 µM]
CCC1CCCCN1c1ccc([N+](=O)[O-])cc1/C=N/NC(=O)Cn1c2ccccc2c(=O)c2ccccc21 (stereo not given),-1.5,0.0%,0.891µM*,20.8,-4.5%
OCCN1CCN(CC(O)COc2ccc(-c3ccccc3)cc2)CC1 (stereo not given),32.4*,5.0%,-22.1%[46.1 µM],73.9*,?
SMILES,Cycloheximide cs,AMA1 RON2 block,MARV entry inh,Shiga inhibitor,LASV entry inh
CCN(CC)S(=O)(=O)c1cc(-c2nnc(-c3ccc(Br)cc3)o2)ccc1Br,-2.2,-7.3%,?,8.3,-12.8%
CCN(c1ccccc1)S(=O)(=O)c1ccc(NC(=S)NC(=O)c2cccs2)cc1,16.8,94.2%,?,30.3*,?
NC(=O)c1cc[n+](Cc2ccccc2Cl)cc1,-4.3,-6.7%,10.0%[46.1 µM],nt,1.6%[46.1 µM]
O=C(O)CC/C(=C\c1cc([N+](=O)[O-])ccc1Cl)c1nc2ccccc2s1,-3.1,1.5%,6.6%,-6.5,-9.4%
CCOC(=O)c1c(C)nc2c(c1-c1ccc(Cl)cc1)C(=O)CC(C)(C)C2,-1.0,12.4%,?,-17.0,?
CCc1cccc(C)c1Nc1c(-c2ccc(SC)cc2)nc2sccn12,nt,nt,?,nt,8.3%[46.1 µM]
O=C(COC(=O)c1ccccc1Br)NCCc1ccc(F)cc1,30.8*,-1.9%,2.1%,-9.2,4.6%
CCCCCCCCCCCCCCCC(=O)N[C@@H](COP(=O)(O)O)C(=O)O,-7.9,nt,nt,-15.0,nt
C/C(=N/NC(=O)c1cc(-c2ccccc2)nc2c(Cl)cccc12)c1cccnc1,-2.7,12.4%,-19.2%,-11.6,-16.2%
CN(C)S(=O)(=O)c1cccc(NC(=O)c2ccc3c(c2)OCCO3)c1,nt,-20.3%,-16.5%,nt,11.7%
Cc1nnc(SCC(=O)NCC2COc3ccccc3O2)s1 (stereo not given),nt,26.2%,2.5%,nt,9.1%
N#Cc1ccccc1COC(=O)c1ccc(Br)o1,26.0*,-0.6%,-15.5%[46.1 µM],54.7,?
O=C(O)c1cccc(Nc2ccnc(Nc3cccc(C(=O)O)c3)n2)c1,29.1*,-5.1%,?,78.7*,?
CCOC(=O)c1c(C)[nH]c(C=Nc2ccccc2)c1O,16.4,nt,0.0%,0.7,nt
CCOC(=O)c1c(NC(=O)CSc2nc3ccc(C)cc3[nH]2)sc2c1CC(C)(C)NC2(C)C,nt,-5.6%,?,nt,10µM*
Cn1c(NC(=O)CCC2CCCCC2)cc(=O)n(C)c1=O,71.3*,-1.2%,nt,113.2*,nt
CC(=O)Nc1cncc(-c2cnn(CC(C)C)c2)n1,nt,2.7%,nt,nt,nt
CC(C)OC(=O)c1cc(-c2ccc(C=O)o2)ccc1Cl,11.0*,6.9%[11.6 µM],0.0%,21.2,-7.0%
COc1cccc(NC(=O)Cc2cccs2)c1,14.9,3.6%,25.3%[46.1 µM],17.2,13.5%
COc1ccc(C(=O)NC(=S)N2CCC(C)CC2)cc1,25.6*,86.9%,?,41.3,13.9%
COc1cccc(Nc2nc3ccccc3n3cnnc23)c1,14.5*,11.5%,nt,65.6,nt
C/C(Cn1nnc([N+](=O)[O-])n1)=N\NC(=O)c1ccncc1,-1.3,81.8%,?,12.7,?
Cc1c(CNC2CCCC2)c(C(=O)O)c(C)n1Cc1ccccc1,-0.5,5.5%,?,-12.4,2.7%
Cc1ccc(C(=O)NCCCNC(=O)Cc2ccccc2)cn1,-4.4,-5.2%,9.1%[46.1 µM],-14.7,-6.5%
C=CCOC(=O)NC(CC(=Nc1ccc(OC)cc1)C(=O)OC)c1ccccc1 (stereo not given),nt,nt,4.9%[14.2 µM],nt,nt
O=C(Cc1ccccc1)Nc1ccc(SC(F)F)cc1,40.9*,4.9%,17.4%,35.2,-3.0%
COc1ccc(NC(=O)c2cc3ccccc3cc2O)cc1,33.4*,31.4%,1.12µM*,62.3*,-37.7%
Cc1ccc([N+](=O)[O-])c(C(=O)N/N=C/c2cccs2)c1,21.8*,32.3%,nt,48.3,nt
Cc1ccc(C(=O)/C=C2\NCCNC2=O)cc1,32.4*,-11.2%,-29.1%,10.1*,?
